According to PubChem BioAssay AID651664 (NMMLSC, 2012):
Screen size: about 1,800 compounds; fewer than 10 were called active.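 Rule for the calls: active = inhibition of granule release above a set limit; inactive = the rest.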 Not all results are given here.

Assay: LAMP-1 surface externalization blockers in TALL-104 cells – cell-based, flow cytometry, validation set (AID 651664)
Details: TALL-104 LAMP-1 externalization, at 15.2 µM, active compounds read high, stimulated with thapsigargin and PMA

inhibition, inactive:
O=C(c1ccc(F)cc1)c1ccc(N2CCCC2)cc1 -4.5%
CC1(C)Cc2c(C#N)c(SCc3ccccc3)nc(N3CCOCC3)c2CO1 1.1%
O=C(CSc1ccccn1)N1CCN(C(=O)CSc2ccccn2)CC1 0.4%
COc1cccc(OC)c1C(=O)Nc1cc(C)on1 -2.4%
Cc1nn2c(N)c(C#N)cnc2c1-c1ccc(Cl)cc1 2.5%
COc1ccc(C(CNC(=O)c2ccc(N3CCCC3=O)cc2)N(C)C)cc1 (stereo not given) -2%
Cc1nc2c(=O)oc3ccccc3c2n1-c1ccccc1 -0.5%
O=C(NCc1ccc2c(c1)OCO2)c1cccc(F)c1 6.2%
CCOc1cc(/C=N/n2cnnc2)cc(Br)c1O -0.7%
COc1ccc(NC(=O)CSc2c(C)nn(-c3nnc(C)c(=O)[nH]3)c2C)cc1 0.5%
Cc1ccc(NC(=O)/C(=C\C=C\c2ccccc2)NC(=O)c2ccccc2)cc1 -0.3%
O=C(/C=C/Nc1cccc(C(F)(F)F)c1)c1ccc(Oc2ncccn2)cc1 -1%
O=C(CSc1nnc(CNc2ccc(F)cc2)n1-c1ccccc1)N1CCOCC1 -4.6%
COc1ccccc1NC(=O)CC1COc2ccccc2O1 (stereo not given) -0.3%
COc1ccc(N/N=C(/N=Nc2nc(C)cc(=O)[nH]2)c2ccccc2)cc1 3.7%
CSc1nc(-c2ccc(Cl)cc2)nn1C(=O)c1ccco1 7%
O=C(NCc1nc2ccccc2[nH]1)c1cc2ccccc2oc1=O 6.1%
CC(C)(C)NC(=O)C(=O)N/N=C/c1ccc(Br)cc1 -2.4%
COCCNc1nc2ccccc2nc1NS(=O)(=O)c1ccc(C)cc1C 2.3%
Fc1ccc(C2=Nn3c(Cc4ccccc4F)nnc3SC2)cc1 1.3%
CCS(=O)(=O)N1CCCC(C(=O)NC2CCCCC2C)C1 (stereo not given) 0.3%
CN1CC(=O)NC1=NC(=O)c1ccc(Cl)c(S(=O)(=O)N2CCCCCC2)c1 -1.1%
O=C1CCCCC1C(Nc1ccc(Cl)cc1)c1ccccc1 (stereo not given) 1.3%
O=C1C=C(N2CCN(C(=O)c3ccccc3)CC2)C2(CCCCC2)O1 -4.4%
Cc1noc(NS(=O)(=O)c2ccc(NC(=O)Nc3ccc(Cl)c(Cl)c3)cc2)c1C 0%
Cc1snc(S(=O)(=O)/C(C#N)=N/Nc2cccc(C(F)(F)F)c2)c1C#N 5.6%
Cc1ccc(-n2nc(C)c3cc(C(=O)O)sc32)cc1 5.6%
FC(F)(F)c1cccc(NC(=S)N2CCN(c3cccc(C(F)(F)F)c3)CC2)c1 -4.7%
N/C(=N\OC(=O)CCCN1C(=O)c2ccccc2C1=O)c1ccc(Br)cc1 -3.6%
CCOC(=O)c1sc2nc(CC(=O)OC)nc(NCCN3CCOCC3)c2c1C -2.4%
Cc1ccccc1C1CC(c2ccccc2OC(F)F)Nc2ncnn21 (stereo not given) -2.3%
O=C1c2ccccc2C(=O)N1SC1CCCCC1 -1.8%
O=C(Nc1cc(C(F)(F)F)ccc1N1CCOCC1)c1cccnc1Cl -2.8%
O=C(CN1CCN(c2cccc(C(F)(F)F)c2)CC1)Nc1cccc(C(F)(F)F)c1 -3.2%
O=C(O)CCCCCNC(=O)Nc1ccc2c(c1)OCCO2 -3.4%
N#Cc1c(-c2ccccc2)nc(-c2ccccc2)nc1N1CCOCC1 -0.6%
CCc1nn(-c2ccccc2)c2c1-c1cc(OC)c(OC)cc1C1(N2)C(=O)Nc2ccccc21 (stereo not given) -0.7%
c1nnnn1C12CC3CC(CC(C3)C1)C2 3.1%
CN(C)c1ccc(-c2nnc(-c3ccc(S(=O)(=O)C(F)F)cc3)o2)cc1 -2%
Clc1ccc(/C=N/NC(=Nc2ccccc2)c2ccccn2)c(Cl)c1 1.5%
Oc1ccccc1N=Nc1nc(-c2ccccc2)c(-c2ccccc2)[nH]1 -2.4%
Cc1cccc(/C(N)=N/OC(=O)CCCN2C(=O)c3ccccc3C2=O)c1 1.9%
O=C(O)c1c[nH]c(=S)n1-c1ccc(F)cc1 1.2%
Cc1ccccc1OCC(=O)Nc1cccc(NC(=O)c2ccco2)c1 1.8%
Clc1ccc(CON/C=N/c2ncnc3sccc23)cc1 -1.5%
CCNc1nc(NCC)nc(OCCOC(=O)COc2ccc(Cl)cc2Cl)n1 -2.4%
Cc1ccc(Cl)cc1NC(=O)CSC(N)=O -3%
COc1ccc(NC(=O)c2cccc(S(=O)(=O)N3CCOCC3)c2)cn1 1.5%
CC(C)c1ccc(NS(=O)(=O)c2ccc3[nH]cc(C(=O)N4CCC(C(N)=O)CC4)c(=O)c3c2)cc1 -0.7%
COc1ccc(-c2sc(NC(=O)c3ccc(C)cc3)nc2-c2ccc([N+](=O)[O-])cc2)cc1 0.2%
CCc1ccc(Nc2ncccc2C#N)cc1 1.1%
CC12Cc3ccc4ccccc4c3C=C1C[N+](C)(C)C2 (stereo not given) -0.3%
COc1cc(OC)cc(C(=O)Nc2nc3ccccc3[nH]2)c1 -1%
COCCN1CN(S(=O)(=O)c2ccc(Cl)cc2)c2nc3ccccc3nc21 -1.9%
CCC(C)NC(=O)Cn1cccc1C(=O)c1ccccc1 (stereo not given) -0.2%
COC(=O)C1=CN(CCCN2CCCC2=O)C=C(C(=O)OC)C1c1ccccc1C(F)(F)F 3.5%
COC(=O)CN1C(=O)CSc2ncccc21 0.6%
CC(=O)N1CCN(S(=O)(=O)c2cccc(C(=O)NC3CCCc4ccccc43)c2)CC1 (stereo not given) 0%
COc1cccc(C(C(=O)NCc2ccco2)N(Cc2ccco2)C(=O)Cn2nnc3ccccc32)c1 (stereo not given) -3.7%
CCOC1(OCC)N=C(N)C2(C#N)C(c3cccc(C)c3)C12C#N (stereo not given) -0.4%
Cc1ccc(NC(=O)c2cc(S(=O)(=O)Nc3ccc(C)cc3)cs2)cc1 0.6%
CN1CCN(c2nc(-c3ccccc3)nc3c2oc2ccccc23)CC1 1.5%
Clc1ccccc1C1SCC2Nc3ccccc3CN21 (stereo not given) 0.1%
CCOC(=O)c1ccc(N2C(=O)CC(C3CCCO3)C2=O)cc1 (stereo not given) 3.6%
COc1ccc(/C(O)=C2/C(=O)C(=O)N(CCCN(C)C)C2c2ccc(Cl)cc2)cc1OC (stereo not given) 6.2%
